Among the data in PMC11006913 are binding signal values, retold here.

Where a chain is given by its changes, count along the chain named.

Common to all, as to assay: PBM; 200 nM protein, PBS
Common to all, as to settings: dsDNA, one strand shown

For assay [1], the target named is T1, NKX2-4 (Homo sapiens, UniProt Q9H2Z4 175-261, P217L).
T1 sequence: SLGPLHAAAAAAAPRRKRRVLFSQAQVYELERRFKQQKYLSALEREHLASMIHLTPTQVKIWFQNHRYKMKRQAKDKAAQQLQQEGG

Assay [2] concerns the target T2, NKX2-4 (Homo sapiens, UniProt Q9H2Z4 175-261, T231S).
T2 sequence: T1 sequence with L43P, T57S

The target of assay [3] is T3, NKX2-4 (Homo sapiens, UniProt Q9H2Z4 175-261).
T3 sequence: T1 sequence with L43P

Assay [4] deals with T4, NKX2-4 (Homo sapiens, UniProt Q9H2Z4 175-261, R246Q).
T4 sequence: T1 sequence with L43P, R72Q

For the sequence AACTCTTG, the binding signal with NKX2-4 [1] was 11.7 upbm affinity estimate (log intensity, higher = more binding, comparable within an allelic series); with NKX2-4 [2], 11.8 upbm affinity estimate (log intensity, higher = more binding, comparable within an allelic series); with NKX2-4 [3], 11.6 upbm affinity estimate (log intensity, higher = more binding, comparable within an allelic series); with NKX2-4 [4] it was 12 upbm affinity estimate (log intensity, higher = more binding, comparable within an allelic series).
As to CCGACGTC, the binding signal is 9.19 upbm affinity estimate (log intensity, higher = more binding, comparable within an allelic series) with NKX2-4 [1]; 9.13 upbm affinity estimate (log intensity, higher = more binding, comparable within an allelic series) in the assay with NKX2-4 [2]; 9.23 upbm affinity estimate (log intensity, higher = more binding, comparable within an allelic series) with NKX2-4 [3]; 9.18 upbm affinity estimate (log intensity, higher = more binding, comparable within an allelic series) with NKX2-4 [4].
Take GCGAGCCA: the binding signal in the assay with NKX2-4 [1] was 9.74 upbm affinity estimate (log intensity, higher = more binding, comparable within an allelic series); with NKX2-4 [2] it was 9.69 upbm affinity estimate (log intensity, higher = more binding, comparable within an allelic series); in the assay with NKX2-4 [3] it was 9.69 upbm affinity estimate (log intensity, higher = more binding, comparable within an allelic series); with NKX2-4 [4], 9.76 upbm affinity estimate (log intensity, higher = more binding, comparable within an allelic series).
ACCGTCTG: the binding signal with NKX2-4 [1] was 9.6 upbm affinity estimate (log intensity, higher = more binding, comparable within an allelic series); in the assay with NKX2-4 [2], 9.59 upbm affinity estimate (log intensity, higher = more binding, comparable within an allelic series); with NKX2-4 [3], 9.56 upbm affinity estimate (log intensity, higher = more binding, comparable within an allelic series); with NKX2-4 [4] it was 9.61 upbm affinity estimate (log intensity, higher = more binding, comparable within an allelic series).
Turning to AACGCTGG, the binding signal with NKX2-4 [1] is 9.65 upbm affinity estimate (log intensity, higher = more binding, comparable within an allelic series); in the assay with NKX2-4 [2], 9.71 upbm affinity estimate (log intensity, higher = more binding, comparable within an allelic series); in the assay with NKX2-4 [3] it was 9.67 upbm affinity estimate (log intensity, higher = more binding, comparable within an allelic series); with NKX2-4 [4], 9.82 upbm affinity estimate (log intensity, higher = more binding, comparable within an allelic series).
Regarding ACCTGGGC, the binding signal is 9.66 upbm affinity estimate (log intensity, higher = more binding, comparable within an allelic series) in the assay with NKX2-4 [1]; 9.68 upbm affinity estimate (log intensity, higher = more binding, comparable within an allelic series) with NKX2-4 [2]; 9.7 upbm affinity estimate (log intensity, higher = more binding, comparable within an allelic series) with NKX2-4 [3]; 9.78 upbm affinity estimate (log intensity, higher = more binding, comparable within an allelic series) with NKX2-4 [4].
For AGCTCGCG, the binding signal with NKX2-4 [1] is 9.6 upbm affinity estimate (log intensity, higher = more binding, comparable within an allelic series); in the assay with NKX2-4 [2] it was 9.58 upbm affinity estimate (log intensity, higher = more binding, comparable within an allelic series); with NKX2-4 [3] it was 9.62 upbm affinity estimate (log intensity, higher = more binding, comparable within an allelic series); with NKX2-4 [4], 9.63 upbm affinity estimate (log intensity, higher = more binding, comparable within an allelic series).
CCGGCTCA: the binding signal with NKX2-4 [1] is 9.54 upbm affinity estimate (log intensity, higher = more binding, comparable within an allelic series); in the assay with NKX2-4 [2], 9.64 upbm affinity estimate (log intensity, higher = more binding, comparable within an allelic series); in the assay with NKX2-4 [3], 9.59 upbm affinity estimate (log intensity, higher = more binding, comparable within an allelic series); with NKX2-4 [4], 9.56 upbm affinity estimate (log intensity, higher = more binding, comparable within an allelic series).
As for AAGAGGGG, the binding signal in the assay with NKX2-4 [1] was 11.9 upbm affinity estimate (log intensity, higher = more binding, comparable within an allelic series); with NKX2-4 [2], 12.2 upbm affinity estimate (log intensity, higher = more binding, comparable within an allelic series); with NKX2-4 [3] it was 11.8 upbm affinity estimate (log intensity, higher = more binding, comparable within an allelic series); with NKX2-4 [4], 12.1 upbm affinity estimate (log intensity, higher = more binding, comparable within an allelic series).
Regarding AAAGTAGC, the binding signal in the assay with NKX2-4 [1] is 11.5 upbm affinity estimate (log intensity, higher = more binding, comparable within an allelic series); with NKX2-4 [2] it was 11.9 upbm affinity estimate (log intensity, higher = more binding, comparable within an allelic series); with NKX2-4 [3], 11.5 upbm affinity estimate (log intensity, higher = more binding, comparable within an allelic series); with NKX2-4 [4] it was 11.7 upbm affinity estimate (log intensity, higher = more binding, comparable within an allelic series).
As to CACTTTGA, the binding signal with NKX2-4 [1] is 11.7 upbm affinity estimate (log intensity, higher = more binding, comparable within an allelic series); with NKX2-4 [2], 12 upbm affinity estimate (log intensity, higher = more binding, comparable within an allelic series); with NKX2-4 [3], 11.6 upbm affinity estimate (log intensity, higher = more binding, comparable within an allelic series); with NKX2-4 [4], 12 upbm affinity estimate (log intensity, higher = more binding, comparable within an allelic series).
Regarding GCACTACA, the binding signal with NKX2-4 [1] was 11.7 upbm affinity estimate (log intensity, higher = more binding, comparable within an allelic series); in the assay with NKX2-4 [2] it was 11.7 upbm affinity estimate (log intensity, higher = more binding, comparable within an allelic series); with NKX2-4 [3], 11.6 upbm affinity estimate (log intensity, higher = more binding, comparable within an allelic series); with NKX2-4 [4], 11.9 upbm affinity estimate (log intensity, higher = more binding, comparable within an allelic series).
Take CGGCGTTA: the binding signal in the assay with NKX2-4 [1] is 9.81 upbm affinity estimate (log intensity, higher = more binding, comparable within an allelic series); in the assay with NKX2-4 [2], 9.61 upbm affinity estimate (log intensity, higher = more binding, comparable within an allelic series); in the assay with NKX2-4 [3] it was 9.82 upbm affinity estimate (log intensity, higher = more binding, comparable within an allelic series); with NKX2-4 [4] it was 9.89 upbm affinity estimate (log intensity, higher = more binding, comparable within an allelic series).
In the case of CCTGGAGC, the binding signal with NKX2-4 [1] is 9.98 upbm affinity estimate (log intensity, higher = more binding, comparable within an allelic series); with NKX2-4 [2] it was 9.95 upbm affinity estimate (log intensity, higher = more binding, comparable within an allelic series); with NKX2-4 [3] it was 9.96 upbm affinity estimate (log intensity, higher = more binding, comparable within an allelic series); with NKX2-4 [4], 9.94 upbm affinity estimate (log intensity, higher = more binding, comparable within an allelic series).
ACCAACGG: the binding signal was 9.32 upbm affinity estimate (log intensity, higher = more binding, comparable within an allelic series) with NKX2-4 [1]; 9.25 upbm affinity estimate (log intensity, higher = more binding, comparable within an allelic series) in the assay with NKX2-4 [2]; 9.28 upbm affinity estimate (log intensity, higher = more binding, comparable within an allelic series) in the assay with NKX2-4 [3]; 9.29 upbm affinity estimate (log intensity, higher = more binding, comparable within an allelic series) with NKX2-4 [4].
Regarding CTTGAGGA, the binding signal in the assay with NKX2-4 [1] was 11.9 upbm affinity estimate (log intensity, higher = more binding, comparable within an allelic series); with NKX2-4 [2], 12.3 upbm affinity estimate (log intensity, higher = more binding, comparable within an allelic series); in the assay with NKX2-4 [3], 11.8 upbm affinity estimate (log intensity, higher = more binding, comparable within an allelic series); with NKX2-4 [4] it was 12.2 upbm affinity estimate (log intensity, higher = more binding, comparable within an allelic series).
Regarding CGGTTCCA, the binding signal with NKX2-4 [1] is 9.98 upbm affinity estimate (log intensity, higher = more binding, comparable within an allelic series); with NKX2-4 [2], 9.95 upbm affinity estimate (log intensity, higher = more binding, comparable within an allelic series); in the assay with NKX2-4 [3], 9.92 upbm affinity estimate (log intensity, higher = more binding, comparable within an allelic series); in the assay with NKX2-4 [4], 10 upbm affinity estimate (log intensity, higher = more binding, comparable within an allelic series).
In the case of TCCACTAA, the binding signal in the assay with NKX2-4 [1] is 11.6 upbm affinity estimate (log intensity, higher = more binding, comparable within an allelic series); in the assay with NKX2-4 [2], 11.7 upbm affinity estimate (log intensity, higher = more binding, comparable within an allelic series); with NKX2-4 [3], 11.5 upbm affinity estimate (log intensity, higher = more binding, comparable within an allelic series); in the assay with NKX2-4 [4], 11.7 upbm affinity estimate (log intensity, higher = more binding, comparable within an allelic series).
